Glioma ERSR ind: qHTS for Inducers of the Endoplasmic Reticulum Stress Response (ERSR) in Human Glioma: qHTS. Potency, µM, most hits filed as activators. U87-MG GRP78 promoter luciferase reporter, 16 h. 420,000 compounds, 0.02% hits; also: series mostly up to about 76 µM; nearly all actives have a fitted effect of over 35% in size
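Stably transfected U87-MG glioma cells carrying a GRP78-based luciferase sensor; 16 h compound incubation. Luminescence end-point read 10 min after Bright-Glo addition at room temperature.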
Nrf2 activator: qHTS of Nrf2 Activators; AREc32 ARE-luciferase reporter (MCF7-derived line), luminescence, 24 h; Potency, µM (titrated, usually from 46.1 µM), most hits filed as activators; 410,000 compounds, 0.31% hits; also: nearly all actives have a fitted effect of over 65% in size
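Quantitative high-throughput format: AREc32 reporter cells, 1000 per well, received compound by pin transfer and were incubated 24 hr at 37 deg C, 5% CO2, before Steady-Glo luminescence detection.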
D3 antag: qHTS of D3 Dopamine Receptor Antagonist: qHTS; D(3) dopamine receptor (Homo sapiens), P35462; D3R cells, DiscoveRx beta-arrestin luminescence, antagonist mode; stronger effect = lower value; max response, negative = inhibition, %; 360,000 compounds, 2.5% hits; AID 652054, 2013; in the data active = max response below about -50%; inconclusive = no clear call, values can overlap the other calls
Target sequence (P35462 whole entry, looked up): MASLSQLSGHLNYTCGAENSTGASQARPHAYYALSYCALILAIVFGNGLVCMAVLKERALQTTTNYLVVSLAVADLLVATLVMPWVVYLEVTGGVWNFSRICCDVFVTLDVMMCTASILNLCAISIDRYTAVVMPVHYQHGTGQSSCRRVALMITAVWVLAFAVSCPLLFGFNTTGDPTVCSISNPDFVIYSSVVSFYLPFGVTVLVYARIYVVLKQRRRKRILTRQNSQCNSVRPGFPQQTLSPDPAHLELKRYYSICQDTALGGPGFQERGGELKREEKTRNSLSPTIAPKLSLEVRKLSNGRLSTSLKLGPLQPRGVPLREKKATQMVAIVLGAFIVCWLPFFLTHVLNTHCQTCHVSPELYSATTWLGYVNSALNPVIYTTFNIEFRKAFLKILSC
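Cells plated overnight at 1500 cells/well, then exposed to library compounds with dopamine controls for 90 minutes at 37 degrees C. DiscoveRx reagent added for 30–60 minutes at room temperature; luminescence read, quantitative HTS format.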
DRD3 agonist: qHTS of D3 Dopamine Receptor Agonist: qHTS. D(3) dopamine receptor (Homo sapiens), P35462. D3R DiscoveRx beta-arrestin cells, luminescence, 90 min. max activation, %. 410,000 compounds, 0.58% hits. AID 652048, 2013; in the data active = max activation above about 30%
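Agonist-mode cell screen: cells plated at 1500/well and incubated overnight at 37 °C, then exposed to library compounds for 90 min at 37 °C. Detection reagent was added for 30–60 min at room temperature, and luminescence was read.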
Hits are given with their value; 0 = inactive; ? = inconclusive; - = not tested or not shown; + = active, no number; [ ] = remark or other dose. Hits are enriched below; roughly 3% of the tested compounds scored in any of these assays. Unless noted, calls follow the shape of the dose curve; as a rule, active = well fitted curve in the direction sought with a large enough effect; inconclusive = small, poorly fitted or top-dose-only effect, or another doubt; inactive = no such curve, though single readings can be large; an effect the other way counts as inactive or inconclusive.

SMILES	Glioma ERSR ind	Nrf2 activator	D3 antag	DRD3 agonist
COc1ccc(-c2cc(C(=O)NCC3CCCCC3)[nH]n2)c(C)c1	0	0[9.22 µM]	-78.5	0
COc1ccc(-c2nc(-c3cccc(C)c3)no2)cc1OC	0	0	0	64.6
COc1cc2c(cc1OC)CN(C(=O)[C@@H]1C[C@H](NCc3cn(C)c4ccccc34)CN1C1Cc3ccccc3C1)CC2	0	-	-	-
OC(COc1ccc(F)cc1Cl)CN1CCC(Cc2ccccc2)CC1 (configuration not stated)	0	0	-78.9	0
OC(CN1CCN(c2ccccc2)CC1)c1ccc2c(c1)CCN2 (configuration not stated)	0	0	0	44.1
COC(=O)c1ccc(CN2C(=O)NC3(CCC(C)CC3)C2=O)cc1 (configuration not stated)	0	0	0	0
OC(CNCc1ccc(Cl)cc1)(c1ccccc1)c1ccc(F)cc1 (configuration not stated)	0	0	0	0
C(=C\c1ccccc1)/CN1CCN(C(c2cccs2)c2nnnn2-c2ccc3c(c2)OCCO3)CC1 (configuration not stated)	0	0	-79	0
CCC(c1nnnn1-c1ccc2c(c1)OCCO2)N1CCN(CCN2CCOCC2)CC1 (configuration not stated)	-	0	0	0
COc1cc(=O)n2c(c1C(=O)NC(C)c1ccco1)CCN(CC=C(C)C)CC2 (configuration not stated)	0	-	-	-
Clc1cccc[n+]1CCCCCC[n+]1ccccc1Cl	0	-	-	-
COc1ccccc1C(=O)N1CCOc2ccc(CN3CCN(Cc4ccccn4)CC3)cc2C1	0	-	-	-
Cc1ccc(-c2nn3c(C)nnc3c3ccccc23)cc1S(=O)(=O)NC(C)(C)CO	?	?	0	0
COc1ccc(CC(N)c2csc(Nc3cccc(OC)n3)n2)cc1 (configuration not stated)	0	0	-83.2	0
CC(CN(C)Cc1ccccc1)OC(=O)c1ccc(F)cc1 (configuration not stated)	0	0	-69	0
Cc1cc(N2CCN(c3ncccn3)CC2)nc2c(C)cccc12	0	0	0	35.9
CNC(=O)/C=C1\NC(C)(C)Cc2c1ccc1ccccc21	0	0	0	0
CCCCS/C(=C(/C#N)C(N)=O)c1cc2c([nH]1)CCCC2	0	?	-74.2	0
COc1ccc(CNCCC(c2ccc(OC)cc2)c2ccccc2OC)cc1 (configuration not stated)	0	0	0	0
COc1cccc(CN2CCN(c3ncccn3)CC2)c1	0	0	-58.6	35.0
C#CCN(Cc1ccc(OC)cc1)S(=O)(=O)C=C	0	-	-	-
CC1(c2nnc(-c3ccccc3)o2)CC(c2ccc([N+](=O)[O-])cc2)=NO1 (configuration not stated)	0	0	0	37
CCCOc1ccc(-c2nc(N3CCN(C)CC3)c3ccccc3n2)cc1	0	0	-59	0
COc1ccc(Cl)cc1-c1cc(C(=O)NCc2ccccc2)[nH]n1	0	0	-59.0	0
Cc1ccc(C)c(-n2sc3ccc(F)cc3c2=O)c1	0	0	-81	0
SMILES	Glioma ERSR ind	Nrf2 activator	D3 antag	DRD3 agonist
COc1ccc(C(=O)NC2CC3CCCC(C2)N3CC(C)C)cc1 (configuration not stated)	0	0	0	0
Cc1cc(C(=O)Nc2ccc(Br)cc2)cs1	0	11µM	0	0
O=C(Nc1ccc(C(=O)OCc2cc(=O)n3ccsc3n2)cc1)c1cccc(F)c1	0	0	-	0
CCN1CCCC1CNC(=O)c1cnn(-c2ncc(C)c(-c3ccc(F)cc3)n2)c1C(C)C (configuration not stated)	0	-	-	-
Cc1ccc(C(=O)NCCc2nnc3n2CCN(C(=O)c2ccnc(Cl)c2)CC3)cc1	0	-	-	-
COc1ccc(CCC(C)NCc2ccc(C(F)(F)F)cc2)cc1 (configuration not stated)	0	0	?	0
CC1=C(C(=O)Nc2ccccc2)C(c2ccco2)C(C#N)=C(SCC(=O)OC(C)C)N1 (configuration not stated)	?	0	0	58.5
COC(=O)c1cccc(-c2cc(Cl)c3c(c2)CC(CNC(=O)c2cccnc2)O3)c1 (configuration not stated)	0	-	-	-
COc1ccccc1CNCC(=O)NCc1ccc(C)cc1	0	0	-87	0
O=C(O[C@H]1[C@H](Cc2ccccc2)NS(=O)(=O)[C@H]2CC3C=C[C@]12O3)c1ccc(Br)cc1	0	-	-	-
CC(=O)NCCNC(=O)C1(C)Cc2c(-c3ccccc3)ccnc2O1 (configuration not stated)	0	0	0	0
CC1(C)Cc2c(ccc3ccccc23)/C(=C/C#N)N1	0	0	+	0
O=C(Nc1ncnc2sc3c(c12)CCC3)c1ccco1	0	0.794µM	0	0
Cc1nn(-c2ccccc2)c2[nH]c(=O)c(CNCC3CCCO3)cc12 (configuration not stated)	0	0	-82	0
C[C@@H]1CN([C@@H](C)CO)C(=O)Cc2cc(NC(=O)Nc3cccc4ccccc34)ccc2O[C@@H]1CN(C)Cc1ccc(C(F)(F)F)cc1	0	0	-61.0	0
CC(=O)N=C1C=CC(=CN(O)C(C)(C)Cc2ccccc2)C=C1	0	0	-54	0
CCOC(=O)C1CCCN(CCCc2ccccc2)C1 (configuration not stated)	0	0	-65	0
N#Cc1cccc(C(c2nnnn2C2CCCC2)N2CCCCCC2)c1 (configuration not stated)	0	0	-54	0
Cc1cc(Nc2sc(C(=O)c3ccc(F)cc3)c(N)c2C(=O)Nc2ccc(F)cc2)ccc1Cl	0	0	-	0
COCCNC(=O)C(c1ccc(C)cc1)N(Cc1ccco1)C(=O)CCC(=O)Nc1ccccn1 (configuration not stated)	0	0	-89.5	0
CCN(CC)CCSc1nnc2c3ccccc3n(Cc3ccccc3)c2n1	0	0	-93.0	0
CCCN(CCC)CCNC(=O)C1CC(=O)N(c2ccc(OC)cc2)C1c1ccc(OC)cc1 (configuration not stated)	0	0	0	0
CCc1ccc(NC(=O)Cn2ccn(-c3ccc(OC)cc3)c(=O)c2=O)cc1	0	0	-	0
Cn1cnnc1SCC(=O)c1ccc(O)c(O)c1	0	0	0	39
COc1ccc(CCNCc2ccc(OCc3ccccc3)cc2)cc1	0	0	0	0
SMILES	Glioma ERSR ind	Nrf2 activator	D3 antag	DRD3 agonist
CCC(c1nnnn1-c1ccc2c(c1)OCCO2)N1CCN(c2ccc(OC)cc2)CC1 (configuration not stated)	-	0	0	0
Nc1sc(-c2ccccc2)cc1C(=O)N1CCNCC1	-	-	-54	0
O=C(NCC(c1ccco1)N1CCN(c2ccccc2F)CC1)c1ccco1 (configuration not stated)	0	0	0	38.5
Cc1cc(C(=O)Nc2ccccc2[N+](=O)[O-])cs1	0	11µM	0	0
Cc1ccc(S(=O)(=O)c2cn(CC(=O)Nc3ccccc3C)c3cc4c(cc3c2=O)OCO4)cc1	0	0	-	0
CC1(C(=O)NCc2ccco2)Cc2c(-c3ccccc3)ccnc2O1 (configuration not stated)	0	0	-58	0
Clc1cccc(-c2ccc(CNCc3ccccn3)o2)c1	0	0	0	0
